Assay results from ChEMBL document CHEMBL3433997, “St. Jude Leishmania screening dataset” (2016).

How the values were obtained:
Assay type in all cases: functional
[1] = molecular target: Solute carrier family 2, facilitated glucose transporter member 1 (Homo sapiens) (UniProt P11166); test: ST_JUDE_LEISH: Cytotoxicity at 2uM final concentration against transgenic Leishmania Mexicana promastigotes LmGLUT1 that are glucose transport deficient and complemented with the human glucose transporter GLUT1. Activity is measured by DNA content using SYBR green in vitro
[2] = molecular target: Hexose transporter 1 (Plasmodium falciparum) (UniProt O97467); test: ST_JUDE_LEISH: Cytotoxicity at 2uM final concentration against transgenic Leishmania Mexicana promastigotes LmPfHT that are glucose transport deficient and complemented with the Plasmodium falciparum hexose transporter. Activity is measured by DNA content using SYBR green in vitro
[3] = molecular target: Glucose transporter (Leishmania mexicana) (UniProt O61059); test: ST_JUDE_LEISH: Cytotoxicity at 2uM final concentration against transgenic Leishmania Mexicana promastigotes LmGT2 that are glucose transport deficient and complemented with the L. Mexicana glucose transporter 2. Activity is measured by DNA content using SYBR green in vitro

Chain of Solute carrier family 2, facilitated glucose transporter member 1 (Homo sapiens) (P11166 whole entry): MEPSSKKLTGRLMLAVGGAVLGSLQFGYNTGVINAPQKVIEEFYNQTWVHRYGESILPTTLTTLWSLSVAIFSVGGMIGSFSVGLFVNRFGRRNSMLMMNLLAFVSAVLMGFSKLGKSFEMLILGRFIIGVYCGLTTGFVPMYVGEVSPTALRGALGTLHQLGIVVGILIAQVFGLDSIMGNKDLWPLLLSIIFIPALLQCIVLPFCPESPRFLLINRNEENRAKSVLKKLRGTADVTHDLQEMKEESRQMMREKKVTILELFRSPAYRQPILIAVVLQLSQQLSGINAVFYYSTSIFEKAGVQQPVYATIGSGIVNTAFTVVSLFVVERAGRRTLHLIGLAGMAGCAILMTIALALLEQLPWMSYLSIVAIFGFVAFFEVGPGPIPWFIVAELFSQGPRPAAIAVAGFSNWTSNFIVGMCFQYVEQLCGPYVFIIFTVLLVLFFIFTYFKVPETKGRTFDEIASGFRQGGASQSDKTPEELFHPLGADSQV

Row | SMILES | inhibition [1] [%] | inhibition [2] [%] | inhibition [3] [%]
1 | Cc1cc(NC(=O)Nc2ccc3ncccc3c2)c2ccccc2n1 | 4.47 | 3.97 | 1.94
2 | COc1ccc(CC2(c3ccc(F)cc3)N=C(N)N(CCCc3ccccc3)C2=O)cc1 (stereo not drawn) | 5.85 | 5.5 | 4.39
3 | CCOC(=O)c1cn(CC)c2cc(N3CCCCCC3)c(F)cc2c1=O | 10.3 | 4.48 | 3.87
4 | CCNC(=O)Nc1ccc(-c2ccc(-c3nc4cccc(C)c4[nH]3)s2)cc1 | 11.7 | 8.87 | 7.95
5 | COc1ccc(C(=O)Nc2ccc(-c3ccc([N+](=O)[O-])cc3)cc2)cc1CCCN(C)C | 2.83 | 3.93 | 2.45
6 | O=C(Nc1ccc2c(c1)OCCO2)c1cc(-c2cccnc2)nc2ccc(Cl)cc12 | 3.75 | 1.71 | 0.65
7 | O=C(Cc1ccsc1)NCC(c1ccccc1Cl)c1c[nH]c2ccccc12 (stereo not drawn) | 6.27 | 5.24 | 4.67
8 | CS(=O)(=O)Nc1ccc(-c2cnc3[nH]cc(-c4ccc(C(=O)O)cc4)c3c2)cc1 | 8.98 | 9.93 | 8.74
9 | COc1cc(C(C)C)nc2ccc(NC(=O)c3ccc(C(=O)Nc4ccc5nc(C(C)C)cc(OC)c5c4)cc3)cc12 | 6.44 | 5.94 | 3.76
10 | Cc1cc(-c2ccc3occ(CCN)c3c2)cnc1N | 1.36 | 0.86 | 1.13
11 | OC(c1cccc2ccccc12)C1CN(CCc2ccccc2)CCC1(O)c1ccccc1 (stereo not drawn) | 9.92 | 11.8 | 3.51
12 | CC(C)(CNC(=O)C1CCN(Cc2ccoc2)CC1)c1nc(-c2ccc(Cl)c(O)c2)c(-c2ccncc2)[nH]1 | -1.41 | 0.07 | -2.68
13 | C[C@H](NC(=O)c1c(CN2CCC(NC(=O)CC(C)(C)C)CC2)c(-c2cccs2)nc2ccccc12)C1CCCCC1 | 2.07 | 1.16 | 0.4
14 | C=CCN1Cc2c(O)cccc2C(c2ccc(O)c(O)c2)C1 (stereo not drawn) | 6.49 | 5.18 | 4.91
15 | Cc1cc(N[C@@H](Cc2ccccc2)C(=O)NC2CCCC2)nc(NCCc2ccc(F)cc2)n1 | 5.06 | 5.18 | -0.53
16 | O=c1cc(NCCCN(Cc2ccccc2)Cc2ccccc2)[nH]c2ccccc12 | 0.48 | 4 | 5.36
17 | CCCCCCNc1cc(C)nc2ccc(OC)cc12 | 11.1 | 11.4 | 4.54
18 | Cc1ccc(O)cc1C[C@@H]1C(=O)CC[C@@]2(C)[C@H]1CC[C@]2(C)O | -1.27 | 1 | 2.57
19 | CN(C)c1nc(NN=Cc2cc(Cl)ccc2O)nc(Nc2ccc(F)cc2)n1 | 13 | 11 | 10.9
20 | COc1cc(C(=O)Nc2ccc3nc(N4CCN(C)CC4)cc(C)c3c2)cc(OC)c1OC | 1.09 | 0.31 | -0.52
21 | CCCCCC(C)NC[C@@H](O)[C@H](Cc1ccccc1)NC(=O)c1cc(NCC)cc(N2CCCCS2(=O)=O)c1 (stereo partly drawn) | -0.71 | 1.3 | 0.36
22 | Cc1[nH]c(C)c(-c2ccc(Oc3ccc(O)cc3)cc2)c(=O)c1Cl | 3.19 | 1.48 | -5.02
23 | c1cncc(Oc2ccc(Nc3ccnc4cc(-c5cccc(CNCCN6CCOCC6)c5)ccc34)cc2)c1 | 0.19 | -1.57 | 1.1
24 | CC(C)(C)OC(=O)NCC(=O)N(Cc1ccccc1)Cc1ccccc1 | 4.96 | 4.38 | 3.73
25 | Cc1c(F)cc(C(=O)NC2CC2)cc1-c1ccc2c(cnn2S(=O)(=O)c2cccs2)c1 | 2.62 | 5.11 | 0.02
26 | COc1ccc2nccc([C@@H](O)CN3CCC(NCc4nc5cc(F)c(F)cc5[nH]4)CC3)c2c1 | 0.88 | 2.26 | -0.99
